In the supplement of paper PMC10338343:
± gives the standard deviation.

Key:
[1] = test system: MILI (PIWIL2) piRISC loaded with piRNA #1 (26 nt); assay: pre-steady-state target cleavage rate (min^-1); guide: piRNA #1 5'p-UGAGGUAGUAGGUUGUAUAGUAUCCA; higher = faster piRNA-guided slicing of the target; settings: auxiliary factor: 500 nM mouse GTSF1;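 further: 1 nM active piRISC with 0.1 nM target library at 33 °C single turnover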
Summary of the method: (§1)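 For Cleave-'n-Seq, a transcribed, DNA-blocked target RNA library […] met 1 nM active affinity-purified piRISC with one synthetic guide at 33 °C for 0–8 or 0–960 min in HEPES–potassium acetate buffer, with or without 500 nM GTSF1 partner protein. Uncleaved targets were sequenced and normalised to depth and weakly complementary targets, with three trials pooled and k3 capped at 0.0001 min^-1. A burst-and-steady-state fit supplied the pre-steady-state cleavage rate.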

[2] = test system: EfPiwi piRISC loaded with piRNA #1 (26 nt); assay: pre-steady-state target cleavage rate (min^-1); auxiliary factor: 500 nM Ephydatia muelleri Gtsf1; guide: piRNA #1 5'p-UGAGGUAGUAGGUUGUAUAGUAUCCA; MIWI and MILI are mouse PIWI proteins and EfPiwi is from a freshwater sponge; tags in brackets are library labels; higher = faster piRNA-guided slicing of the target
Summary of the method: as §1

Row | Sequence | pre-steady-state target cleavage rate [1] | pre-steady-state target cleavage rate [2]
1 | GGAGUGGAUACUAUCAACCUACUACCUCA | 0.186 ± 0.0098 | 0.0872 ± 0.035
2 | GGAGACCAUACUAUACAACCUACUACCUGA | 0.155 ± 0.023 | 0.00567 ± 0.0018
3 | GGAGACGAUACUAUACAACCAAGUACCUCA | 0.00441 ± 0.0027 | 0.00215 ± 0.0019
4 | GGAGAGGAAACUAUUCAACCUACUACCUCA | 0.172 ± 0.021 | 0.013 ± 0.0061
5 | GGAGACGAUACUAAACAACCUUCUACCUCA | 0.00978 ± 0.003 | 0.00427 ± 0.004
6 | GGAGAGGAUACUAUACAACUACUACCUCA | 0.0329 ± 0.0041 | 0.00869 ± 0.0042
7 | GGAGACGUUACUAUACAACCUAGUACCUCA | 0.0428 ± 0.0087 | 0.00427 ± 0.0015
8 | GGAGUGGAUACUAUACAACCUACUACGAGA | 0.0112 ± 0.004 | 0.00447 ± 0.0022
9 | GGAGAGGAUACUUUACAAGCUACUACCUCA | 0.149 ± 0.014 | 0.00384 ± 0.0021
10 | GGAGAGGAUACUAUACAACCUACUUCCUCA | 0.0124 ± 0.0047 | 0.00514 ± 0.0026
11 | GGAGUGGAUACUAUACAACCUUCUACCUCA | 0.00895 ± 0.002 | 0.0116 ± 0.0048
12 | GGAGACGAUACUAUACAACCUACAACCUGA | 0.0121 ± 0.0074 | 0.00441 ± 0.0022
13 | GGAGUGGAUACUAUACAACCUACUCCCUCA | 0.0191 ± 0.0045 | 0.00426 ± 0.0017
14 | GGAGACGAUAGUAUACAUCCUACUACCUCA | 0.232 ± 0.016 | 0.00323 ± 0.0026
15 | GGAGUGGAUUGAAUACAACCUACUACCUCA | 0.0713 ± 0.0073 | 0.00637 ± 0.0044
16 | GGAGACGAUACUAUACAACCUACUGACCUCA | 0.118 ± 0.015 | 0.00338 ± 0.0017
17 | GGAGACGAUAUCUAUACAACCUACUACCUCA | 0.0966 ± 0.013 | 0.00603 ± 0.0041
18 | GGAGAGGUUACUAUUCAACCUACUACCUCA | 0.164 ± 0.0098 | 0.00359 ± 0.0029
19 | GGAGACGAUACUAUACAUGCUACUACCUCA | 0.115 ± 0.01 | 0.00483 ± 0.0015
20 | GGAGACGAUACUAUACAACCUACUACACUCA | 0.202 ± 0.03 | 0.00494 ± 0.0019

Row | Sequence | pre-steady-state target cleavage rate [1] | pre-steady-state target cleavage rate [2]
21 | GGAGUGCAUAGUAUACAACCUACUACCUCA | 0.125 ± 0.011 | 0.0131 ± 0.0064
22 | GGAGACCAUUCUAUACAACCUACAACCUCA | 0.13 ± 0.013 | 0.00312 ± 0.0031
23 | GGAGAGGAUACUAAACAACCUACUACCACA | 0.108 ± 0.011 | 0.00277 ± 0.002
24 | GGAGUGGAUACUAUACAACCUACUACCUACA | 0.122 ± 0.013 | 0.068 ± 0.024
25 | GGAGUGGAUUCUAUACAUCCUACUACCUCA | 0.299 ± 0.013 | 0.00479 ± 0.0026
26 | GGAGACCUUACUAUACAACGUACUACGUCA | 0.00879 ± 0.0038 | 0.00267 ± 0.0018
27 | GGAGACCUAACUAUUACAACCUACUACCUCA | 0.099 ± 0.023 | 0.0205 ± 0.0091
28 | GGAGUGGAUACUAUACGACCUACUACCUCA | 0.135 ± 0.0095 | 0.0922 ± 0.036
29 | GGAGUGGAUACUAGUACAACCUACUACCUCA | 0.141 ± 0.011 | 0.175 ± 0.056
30 | GGAGUGGAUACUAUUCAACCUACAACCUCA | 0.0706 ± 0.01 | 0.00255 ± 0.0022
31 | GGAGAGGAUAGUAUACAACCUACUACCUCA | 0.0476 ± 0.01 | 0.00608 ± 0.0032
32 | GGAGACCAUACUAUCCAACCUACUACCUCA | 0.178 ± 0.017 | 0.00636 ± 0.0033
33 | GGAGACGAUACUAUAGAUCCUACUACCUCA | 0.224 ± 0.013 | 0.00498 ± 0.0016
34 | GGAGACCAUACUAUACAUCCUACUACCUGA | 0.23 ± 0.034 | 0.00312 ± 0.0018
35 | GGAGUUGAUACUAUACAACCUACUACCUCA | 0.204 ± 0.012 | 0.193 ± 0.06
36 | GGAGACGAUACUAUACAACCUACUACUCUCA | 0.244 ± 0.019 | 0.00563 ± 0.0022
37 | GGAGACGAUACUAUUCAACCUACUUCCUCA | 0.0306 ± 0.0097 | 0.00413 ± 0.0031
38 | GGAGACCUAACUAUACAUCCUACUACCUGA | 0.116 ± 0.039 | 0.00344 ± 0.0029
39 | GGAGAGGAUACUAUACAACCAACUACGUCA | 0.00609 ± 0.0018 | 0.00338 ± 0.0016
40 | GGAGACCUAUCUAUACAACCUACUACCUGA | 0.074 ± 0.011 | 0.00569 ± 0.0033

Row | Sequence | pre-steady-state target cleavage rate [1] | pre-steady-state target cleavage rate [2]
41 | GGAGAGGAUAGUAUACAACCUACUACCUGA | 0.0327 ± 0.0082 | 0.00298 ± 0.0022
42 | GGAGACGAUACUAUACAACCUCACUACCUCA | 0.00413 ± 0.0033 | 0.0049 ± 0.0024
43 | GGAGACCUUAGCUAUACAACCUACUACCUCA | 0.112 ± 0.015 | 0.0684 ± 0.027
44 | GGAGACGAUACUUAUCAACCUACUACCUCA | 0.148 ± 0.013 | 0.00522 ± 0.0041
45 | GGAGUGGAUACUAUUCAACCAACUACCUCA | 0.0045 ± 0.002 | 0.00404 ± 0.0021
46 | GGAGACCUAACUAUACAACCUACAACCUGA | 0.00865 ± 0.0074 | 0.00402 ± 0.0029
47 | GGAGACGAUACUAUACAACCUACUACCUAA | 0.153 ± 0.015 | 0.103 ± 0.033
48 | GGAGAGGAUACUCUACAACCUACUACCUCA | 0.204 ± 0.013 | 0.00431 ± 0.0033
49 | GGAGACGAUACUAUACAACCUGACUACCUCA | 0.00401 ± 0.0024 | 0.00426 ± 0.0019
50 | GGAGACCAUACUAUACUACCUAGUACCUCA | 0.0453 ± 0.0095 | 0.00377 ± 0.0033
51 | GGAGACCUAUCUAUACAACCUACUACCUCC [g2:g20:cont:t1C] | 0.106 ± 0.011 | 0.0049 ± 0.0034
52 | GGAGUGGAUACUAUACUAGCUACUACCUCA | 0.158 ± 0.011 | 0.0081 ± 0.0031
53 | GGAGAGGAUACUAUACAUCGUACUACCUCA | 0.0374 ± 0.0069 | 0.00364 ± 0.0019
54 | GGAGACCAUACUAUACAACCUACUACCCA | 0.0934 ± 0.019 | 0.00453 ± 0.0028
55 | GGAGAGGAUACUAUACAACCUACUAACUCA | 0.0462 ± 0.014 | 0.00561 ± 0.0029
56 | GGAGACCAUACUAUACAACCUACUACACUCA | 0.204 ± 0.027 | 0.00487 ± 0.0033
57 | GGAGACGAUACUAUACAACCUACAACCUCA | 0.142 ± 0.019 | 0.00407 ± 0.0013
58 | GGAGACGAUACUAUAGAACCUACUUCCUCA | 0.0055 ± 0.0044 | 0.00251 ± 0.0022
59 | GGAGACGAUAAUAUACAACCUACUACCUCA | 0.172 ± 0.011 | 0.072 ± 0.025
60 | GGAGACCUAUGUAUUACAACCUACUACCUCA | 0.0187 ± 0.0046 | 0.0036 ± 0.0033
